# Measurements: PubChem BioAssay AID1159580 (chemical genetic matrix, 2015)
# The whole screen tested about 5,500 compounds, of which about 2,000 (36%) were called active. About 18% were inconclusive and are not listed. Some of the results follow. Values without a mark were called inactive. Cut-off read from the data, not from the text of the source: active = normalized growth mostly below about 0.91 (no sharp cut-off); inconclusive = no clear call, values can overlap the other calls; inactive = mostly above about 0.92.
# Assay: chemical genetic growth profiling, strain panel (AID 1159580);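 note: tested at 20 µM; growth read once vehicle control cultures reached saturation at 30 °C; 1 = growth at the plate median or of vehicle wells; lower values mean less growth of the strain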
# Conditions: S. cerevisiae deletion strains, growth OD
# [1] = locus YDL101C, strain DUN1, stronger effect = lower value
# [2] = locus YHR030C, strain SLT2, stronger effect = lower value
smiles,measurement,setting,value
COc1ccccc1C1CCN(c2ncnc3scc(-c4ccccc4)c23)CC1,normalized growth,"locus YAL013W, strain DEP1, stronger effect = lower value",1
same,normalized growth,"locus YBR229C, strain ROT2, stronger effect = lower value",1.01
same,normalized growth,"locus YCL061C, strain MRC1, stronger effect = lower value",1
same,normalized growth,[1],1.04
same,normalized growth,"locus YDL134C, strain PPH21, stronger effect = lower value",0.994
same,normalized growth,"locus YDR150W, strain NUM1, stronger effect = lower value",1.05
same,normalized growth,"locus YEL061C, strain CIN8, stronger effect = lower value",1
same,normalized growth,"locus YGR078C, strain PAC10, stronger effect = lower value",1.01
same,normalized growth,"locus YGR229C, strain SMI1, stronger effect = lower value",1.01
same,normalized growth,[2],1.03
same,normalized growth,"locus YHR087W, strain rtc3, stronger effect = lower value",0.976
same,normalized growth,"locus YJR043C, strain POL32, stronger effect = lower value",1.01
same,normalized growth,"locus YJR075W, strain HOC1, stronger effect = lower value",1.01
same,normalized growth,"locus YKL190W, strain CNB1, stronger effect = lower value",1
same,normalized growth,"locus YLR039C, strain RIC1, stronger effect = lower value",1.02
same,normalized growth,"locus YLR058C, strain SHM2 (second series), stronger effect = lower value",0.984
same,normalized growth,"locus YLR085C, strain ARP6, stronger effect = lower value",1.03
same,normalized growth,"locus YLR262C, strain YPT6, stronger effect = lower value",1.01
same,normalized growth,"locus YML094W, strain GIM5, stronger effect = lower value",0.992
same,normalized growth,"locus YMR219W, strain ESC1, stronger effect = lower value",0.996
same,normalized growth,"locus YMR263W, strain SAP30, stronger effect = lower value",1.02
same,normalized growth,"locus YNL128W, strain TEP1, stronger effect = lower value",1.02
same,normalized growth,"locus YNL153C, strain GIM3, stronger effect = lower value",1.01
same,normalized growth,"locus YNL298W, strain CLA4 (second series), stronger effect = lower value",0.994
same,normalized growth,"locus YNL322C, strain KRE1, stronger effect = lower value",0.992
same,normalized growth,"locus YNR030W, strain Alg12, stronger effect = lower value",1
same,normalized growth,"locus YPL055C, strain LGE1, stronger effect = lower value",0.987
same,normalized growth,"locus YPL241C, strain CIN2, stronger effect = lower value",1.04
same,normalized growth,"locus YPR135W, strain CTF4, stronger effect = lower value",1.02
Cc1csc2ncnc(N3CCN(C(=O)Nc4ccc(SC(F)(F)F)cc4)CC3)c12,normalized growth,"locus YAR019C, strain CDC15, stronger effect = lower value",1.01
same,normalized growth,"locus YBL105C, strain PKC1, stronger effect = lower value",0.991
same,normalized growth,"locus YBR135W, strain CKS1, stronger effect = lower value",0.999
same,normalized growth,"locus YBR136W, strain MEC1, stronger effect = lower value",1
same,normalized growth,"locus YBR160W, strain CDC28, stronger effect = lower value",0.979
same,normalized growth,"locus YDL017W, strain CDC7, stronger effect = lower value",0.982
same,normalized growth,"locus YDL028C, strain MPS1, stronger effect = lower value",0.994
same,normalized growth,[1],1
same,normalized growth,"locus YDL108W, strain KIN28, stronger effect = lower value",0.995
same,normalized growth,"locus YDL132W, strain cdc53, stronger effect = lower value",1
same,normalized growth,"locus YDL214C, strain PRR2, stronger effect = lower value",0.908
same,normalized growth,"locus YDR052C, strain DBF4, stronger effect = lower value",0.988
same,normalized growth,"locus YDR054C, strain cdc34, stronger effect = lower value",0.993
same,normalized growth,"locus YDR226W, strain ADK1, stronger effect = lower value",1
same,normalized growth,"locus YDR477W, strain SNF1, stronger effect = lower value",0.937
same,normalized growth,"locus YER123W, strain YCK3, stronger effect = lower value",0.902
same,normalized growth,"locus YER133W, strain GLC7, stronger effect = lower value",0.912
same,normalized growth,"locus YFL009W, strain cdc4, stronger effect = lower value",1.01
same,normalized growth,"locus YFL029C, strain CAK1, stronger effect = lower value",1
same,normalized growth,"locus YFR003C, strain YPI1, stronger effect = lower value",1.01
same,normalized growth,"locus YFR019W, strain FAB1, stronger effect = lower value",0.918
same,normalized growth,"locus YFR028C, strain CDC14, stronger effect = lower value",0.994
same,normalized growth,"locus YGR040W, strain KSS1, stronger effect = lower value",0.925
same,normalized growth,"locus YGR052W, strain FMP48, stronger effect = lower value",0.963
same,normalized growth,"locus YGR092W, strain DBF2, stronger effect = lower value",0.867
same,normalized growth,[2],0.818 (active)
same,normalized growth,"locus YHR079C, strain IRE1, stronger effect = lower value",0.866
same,normalized growth,"locus YHR082C, strain KSP1, stronger effect = lower value",0.947
same,normalized growth,"locus YHR205W, strain SCH9, stronger effect = lower value",0.927
same,normalized growth,"locus YIL147C, strain SLN1, stronger effect = lower value",0.987
same,normalized growth,"locus YJL095W, strain BCK1, stronger effect = lower value",0.868
same,normalized growth,"locus YJL128C, strain PBS2, stronger effect = lower value",0.972
same,normalized growth,"locus YJL157C, strain FAR1, stronger effect = lower value",0.88
same,normalized growth,"locus YJR016C, strain ILV3, stronger effect = lower value",0.994
same,normalized growth,"locus YJR066W, strain TOR1 (second series), stronger effect = lower value",0.65
same,normalized growth,"locus YJR066W, strain TOR1, stronger effect = lower value",0.915
same,normalized growth,"locus YKL048C, strain ELM1, stronger effect = lower value",0.931
same,normalized growth,"locus YKL067W, strain YNK1, stronger effect = lower value",0.915
same,normalized growth,"locus YKL101W, strain HSL1, stronger effect = lower value",0.903
same,normalized growth,"locus YKL193C, strain SDS22, stronger effect = lower value",1
same,normalized growth,"locus YKL203C, strain TOR2, stronger effect = lower value",0.977
same,normalized growth,"locus YLR113W, strain HOG1, stronger effect = lower value",0.806 (active)
same,normalized growth,"locus YLR133W, strain CKI1, stronger effect = lower value",0.909
same,normalized growth,"locus YLR403W, strain SFP1, stronger effect = lower value",0.905
same,normalized growth,"locus YML070W, strain DAK1, stronger effect = lower value",0.886
same,normalized growth,"locus YMR001C, strain CDC5, stronger effect = lower value",0.999
same,normalized growth,"locus YMR205C, strain PFK2 (second series), stronger effect = lower value",0.903
same,normalized growth,"locus YMR277W, strain FCP1, stronger effect = lower value",1
same,normalized growth,"locus YNL006W, strain LST8, stronger effect = lower value",0.997
same,normalized growth,"locus YNL020C, strain ARK1, stronger effect = lower value",0.898
same,normalized growth,"locus YNL161W, strain CBK1, stronger effect = lower value",1
same,normalized growth,"locus YNL183C, strain NPR1, stronger effect = lower value",0.895
same,normalized growth,"locus YNL207W, strain RIO2, stronger effect = lower value",0.987
same,normalized growth,"locus YNL222W, strain SSU72, stronger effect = lower value",1
same,normalized growth,"locus YNL307C, strain MCK1 (second series), stronger effect = lower value",0.866
same,normalized growth,"locus YOL078W, strain AVO1, stronger effect = lower value",0.996
same,normalized growth,"locus YOL136C, strain PFK27, stronger effect = lower value",0.869
same,normalized growth,"locus YOR061W, strain CKA2, stronger effect = lower value",0.864
same,normalized growth,"locus YOR119C, strain RIO1, stronger effect = lower value",0.967
same,normalized growth,"locus YOR231W, strain MKK1, stronger effect = lower value",0.825
same,normalized growth,"locus YOR329C, strain SCD5, stronger effect = lower value",1
same,normalized growth,"locus YPL031C, strain PHO85, stronger effect = lower value",0.915
same,normalized growth,"locus YPL153C, strain RAD53, stronger effect = lower value",0.914
same,normalized growth,"locus YPL204W, strain HRR25, stronger effect = lower value",0.9
same,normalized growth,"locus YPL209C, strain IPL1, stronger effect = lower value",1
same,normalized growth,"locus YPL256C, strain CLN2, stronger effect = lower value",0.845 (active)
same,normalized growth,"locus YPR025C, strain CCL1, stronger effect = lower value",0.998
same,normalized growth,"locus YPR106W, strain ISR1, stronger effect = lower value",0.988
same,normalized growth,"locus YPR111W, strain DBF20, stronger effect = lower value",0.987
same,normalized growth,"strain NNK1, stronger effect = lower value",0.993
same,normalized growth,"strain TSCII, stronger effect = lower value",0.983
